Measured values: PubChem BioAssay AID1159580 (chemical genetic matrix, 2015)
Several values for one entry are separate records, joined by “and”; a condition that tells them apart may be missing. Identical values can stand only once. The campaign covered roughly 5,500 compounds. About 2,000 (36%) were called active. About 18% were inconclusive and are not listed. Rule as the data show it: active = normalized growth mostly below about 0.91 (no sharp cut-off); inconclusive = no clear call, values can overlap the other calls; inactive = mostly above about 0.92. This is one part of the list.

Test: chemical genetic growth profiling, strain panel (AID 1159580);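 also: tested at 20 µM; growth read once vehicle control cultures reached saturation at 30 °C; 1 = growth at the plate median or of vehicle wells; lower values mean less growth of the strain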
Details: S. cerevisiae deletion strains, growth OD

Measured: normalized growth

COc1cc2c(cc1OC)[C@@]13CCN4CC5=CCOC6CC(=O)N2C1[C@H]6[C@H]5C[C@H]43 (stereo partly drawn)
inactive: locus YAL013W, strain DEP1, hits give low values 1.02 | locus YAL021C, strain ccr4, hits give low values 0.983 | locus YAL026C, strain drs2, hits give low values 0.998 | locus YAL030W, strain snc1, hits give low values 1 | locus YBL061C, strain skt5, hits give low values 0.994 | locus YBR009C, strain hhf1, hits give low values 0.994 | locus YBR021W, strain FUR4, hits give low values 0.985 | locus YBR023C, strain chs3, hits give low values 0.989 | locus YBR171W, strain sec66, hits give low values 0.99 | locus YBR229C, strain ROT2, hits give low values 1.01 | locus YBR231C, strain swc5, hits give low values 0.979 | locus YBR279W, strain paf1, hits give low values 0.993 | locus YCL011C, strain gbp2, hits give low values 0.988 | locus YCL016C, strain dcc1, hits give low values 0.986 | locus YCL029C, strain bik1, hits give low values 1.01 | locus YCL061C, strain MRC1, hits give low values 0.988 | locus YCL069W, strain vba3, hits give low values 0.995 | locus YCR088W, strain abp1, hits give low values 0.994 | locus YDL005C, strain med2, hits give low values 0.988 | locus YDL035C, strain GPR1, hits give low values 1.03 | locus YDL040C, strain nat1, hits give low values 0.983 | locus YDL074C, strain BRE1, hits give low values 1.03 | locus YDL101C, strain DUN1, hits give low values 1.02 | locus YDL185W, strain tfp1, hits give low values 1 | locus YDL192W, strain arf1, hits give low values 1.01 | locus YDR001C, strain nth1, hits give low values 0.997 | locus YDR069C, strain doa4, hits give low values 1 | locus YDR101C, strain arx1, hits give low values 0.997 | locus YDR137W, strain rgp1, hits give low values 1 | locus YDR150W, strain NUM1, hits give low values 1.02 | locus YDR159W, strain sac3, hits give low values 0.977 | locus YDR162C, strain NBP2, hits give low values 1.02 | locus YDR195W, strain ref2 0.927 | locus YDR297W, strain sur2, hits give low values 0.996 | locus YDR318W, strain mcm21, hits give low values 1.02 | locus YDR334W, strain swr1, hits give low values 0.986 | locus YDR335W, strain msn5, hits give low values 0.996 | locus YDR388W, hits give low values 0.994 | locus YDR392W, strain spt3, hits give low values 0.999 | locus YDR502C, strain sam2, hits give low values 1.03 | locus YEL003W, strain gim4, hits give low values 0.997 | locus YEL037C, strain rad23, hits give low values 0.989 | locus YEL061C, strain CIN8 (second series), hits give low values 0.986 | locus YEL061C, strain CIN8, hits give low values 1.01 | locus YER015W, strain faa2, hits give low values 0.989 | locus YER016W, strain bim1, hits give low values 0.989 | locus YER110C, hits give low values 0.997 | locus YER111C, strain swi4, hits give low values 0.971 | locus YER155C, strain BEM2 (second series), hits give low values 0.993 | locus YER155C, strain BEM2, hits give low values 1.01 | locus YER167W, strain BCK2, hits give low values 1 | locus YFR010W, strain ubp6, hits give low values 0.999 | locus YGL078C, strain dbp3, hits give low values 1.01 | locus YGL086W, strain mad1, hits give low values 1 | locus YGL167C, strain pmr1, hits give low values 0.988 | locus YGL173C, strain kem1, hits give low values 0.982 | locus YGL227W, strain vid30, hits give low values 0.984 | locus YGL240W, strain doc1, hits give low values 0.979 | locus YGL248W, strain PDE1, hits give low values 1.01 | locus YGL253W, strain hxk2, hits give low values 0.988 | locus YGR078C, strain PAC10, hits give low values 1.02 | locus YGR135W, strain pre9, hits give low values 1.01 | locus YGR229C, strain SMI1, hits give low values 1.04 | locus YGR252W, strain gcn5, hits give low values 0.994 | locus YHR013C, strain ard1, hits give low values 0.964 | locus YHR027C, strain rpn1, hits give low values 0.987 | locus YHR030C, strain SLT2, hits give low values 1.02 and 1.01 | locus YHR079C, strain IRE1 (second series), hits give low values 0.996 | locus YHR079C, strain IRE1, hits give low values 1.09 | locus YHR094C, strain hxt1, hits give low values 0.977 | locus YHR129C, strain ARP1, hits give low values 1.02 | locus YHR142W, strain chs7, hits give low values 0.99 | locus YHR200W, strain rpn10, hits give low values 0.99 | locus YIL066C, strain RNR3, hits give low values 1.02 | locus YIL073C, strain SPO22, hits give low values 1.02 | locus YIL125W, strain kgd1, hits give low values 1 | locus YIR030C, strain dcg1, hits give low values 0.996 | locus YJL092W, strain hpr5, hits give low values 0.984 | locus YJL095W, strain BCK1 (second series), hits give low values 0.984 | locus YJL095W, strain BCK1, hits give low values 1.02 and 0.999 | locus YJL115W, strain asf1, hits give low values 0.993 | locus YJL129C, strain trk1, hits give low values 0.99 | locus YJL134W, strain LCB3, hits give low values 1.01 | locus YJL154C, strain vps35, hits give low values 0.986 | locus YJL164C, strain tpk1, hits give low values 1.01 | locus YJL166W, strain qcr8, hits give low values 0.996 | locus YJL168C, strain set2, hits give low values 1 | locus YJL187C, strain SWE1 (second series), hits give low values 1.02 | locus YJL187C, strain SWE1, hits give low values 0.996 | locus YJR043C, strain POL32, hits give low values 1.04 | locus YJR066W, strain TOR1, hits give low values 0.973 | locus YJR075W, strain HOC1, hits give low values 1.02 | locus YKL009W, strain mrt4, hits give low values 1.04 | locus YKL068W, hits give low values 0.995 | locus YKL085W, strain MDH1 (second series), hits give low values 1 | locus YKL085W, strain MDH1, hits give low values 1 | locus YKL160W, strain elf1, hits give low values 0.98 | locus YKR001C, strain vps1, hits give low values 1.01 | locus YKR026C, strain gcn3, hits give low values 0.991 | locus YKR091W, strain srl3, hits give low values 0.994 | locus YLL001W, strain dnm1, hits give low values 0.989 | locus YLL026W, hits give low values 0.99 | locus YLL041C, strain sdh2, hits give low values 0.995 | locus YLR027C, strain aat2, hits give low values 0.996 | locus YLR039C, strain RIC1, hits give low values 1.04 | locus YLR058C, strain SHM2, hits give low values 1.02 | locus YLR102C, strain apc9, hits give low values 0.997 | locus YLR113W, strain HOG1, hits give low values 0.991 | locus YLR221C, strain rsa3, hits give low values 0.997 | locus YLR258W, strain gsy2, hits give low values 0.99 | locus YLR262C, strain YPT6 (second series), hits give low values 0.988 | locus YLR262C, strain YPT6, hits give low values 1.05 | locus YLR268W, strain sec22, hits give low values 1 | locus YLR320W, strain mms22, hits give low values 0.982 | locus YLR330W, strain CHS5, hits give low values 1.01 | locus YLR342W, strain FKS1 (second series), hits give low values 1.02 | locus YLR342W, strain FKS1, hits give low values 0.989 | locus YLR357W, strain rsc2, hits give low values 0.983 | locus YLR370C, strain arc18, hits give low values 0.991 | locus YLR371W, strain rom2, hits give low values 0.993 | locus YLR384C, strain iki3, hits give low values 0.995 | locus YLR418C, strain cdc73, hits give low values 1.01 | locus YML016C, strain PPZ1, hits give low values 1.01 | locus YML032C, strain rad52, hits give low values 1.01 | locus YML120C, strain ndi1, hits give low values 0.981 | locus YML124C, strain tub3, hits give low values 1 | locus YMR058W, strain fet3, hits give low values 0.986 | locus YMR078C, strain ctf18, hits give low values 1 | locus YMR125W, strain sto1, hits give low values 0.992 | locus YMR129W, hits give low values 0.997 | locus YMR205C, strain PFK2, hits give low values 0.973 | locus YMR223W, strain ubp8, hits give low values 1 | locus YMR231W, strain pep5, hits give low values 0.995 | locus YMR307W, strain GAS1, hits give low values 1.05 | locus YNL067W, strain RPL9B, hits give low values 1.01 | locus YNL071W, strain lat1, hits give low values 0.997 | locus YNL128W, strain TEP1, hits give low values 1.03 | locus YNL153C, strain GIM3, hits give low values 1.02 | locus YNL183C, strain NPR1, hits give low values 0.968 | locus YNL209W, strain ssb2, hits give low values 1 | locus YNL233W, strain BNI4, hits give low values 1.01 | locus YNL248C, strain rpa49, hits give low values 0.992 | locus YNL250W, strain rad50, hits give low values 1 | locus YNL271C, strain bni1, hits give low values 1.01 | locus YNL298W, strain CLA4, hits give low values 1.01 | locus YNL307C, strain MCK1, hits give low values 0.996 | locus YNL322C, strain KRE1 (second series), hits give low values 0.982 | locus YNL322C, strain KRE1, hits give low values 1.01 | locus YNR049C, strain mso1, hits give low values 0.989 | locus YNR052C, strain pop2, hits give low values 0.995 | locus YOL012C, strain htz1 1.21 | locus YOL147C, strain pex11, hits give low values 0.993 | locus YOR001W, strain rrp6, hits give low values 0.994 | locus YOR061W, strain CKA2, hits give low values 1.01 | locus YOR069W, strain VPS5, hits give low values 1.02 | locus YOR070C, strain gyp1, hits give low values 0.998 | locus YOR080W, strain dia2, hits give low values 0.986 | locus YOR083W, strain WHI5, hits give low values 0.993 | locus YOR106W, strain vam3, hits give low values 0.997 | locus YOR136W, strain idh2, hits give low values 0.991 | locus YOR144C, strain elg1, hits give low values 0.997 | locus YOR184W, strain ser1, hits give low values 1.02 | locus YOR231W, strain MKK1, hits give low values 1 | locus YOR265W, strain rbl2, hits give low values 0.991 | locus YOR270C, strain vph1, hits give low values 1 | locus YOR290C, strain snf2, hits give low values 0.99 | locus YOR316C, strain cot1, hits give low values 0.995 | locus YPL051W, strain arl3, hits give low values 0.997 | locus YPL055C, strain LGE1, hits give low values 1.03 | locus YPL078C, strain atp4, hits give low values 0.988 | locus YPL106C, strain sse1, hits give low values 0.971 | locus YPL240C, strain hsp82, hits give low values 0.988 | locus YPL256C, strain CLN2, hits give low values 0.979 | locus YPR119W, strain clb2, hits give low values 1 | locus YPR141C, strain kar3, hits give low values 0.998 | locus YPR163C, strain tif3, hits give low values 1.01 | locus YPR167C, strain met16, hits give low values 1.01 | strain wtn01, hits give low values 1
